# Active and inactive are the calls of the source.
# Assays:
# [1] = test system: PRMT1 (protein arginine N-methyltransferase 1); test: small molecules binding arginine methyltransferase PRMT1 – biochemical, small-molecule microarray, 635 nm fluorescence, primary screen (AID 1088); conditions: higher = more signal;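 also: binding of Prmt1 protein to compounds spotted on small-molecule microarray slides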
# [2] = growth effects on S. cerevisiae YJM789 – YJM789 clinical isolate, OD600, 24 h, basal, primary screen (AID 1089); conditions: higher = more signal, called active from +8 up or from −8 down;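 also: growth of clinical yeast isolate S. cerevisiae YJM 789 seeded 1000 cells per well; test concentration not given here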
# [3] = S. pombe growth modifiers, basal conditions – strain 972, OD600, 24 h, no modulator, primary screen (AID 1090);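 also: basal condition with compound alone and no growth modifier present; test concentration not given here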; conditions: S. pombe 972 growth, higher = more signal, called active from +8 up or from −8 down
# [4] = budding yeast growth modifiers under rapamycin – strain BY4716, OD600, 96 h, primary screen (AID 1091); also: test concentration not given here; conditions: S. cerevisiae BY4716 + rapamycin, higher = more signal, called active from +8 up or from −8 down
# [5] = target: Torsin-1A-interacting protein 2 (Homo sapiens) (UniProt Q8NFQ8); test: small molecules binding lysate-expressed LULL1 – cell lysate, human LULL1 lysate, 635/667 nm fluorescence, primary screen (AID 1092); conditions: small-molecule microarray, hLULL1 lysate binding, 635 nm fluorescence; higher = more signal;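 also: probe is lysate of COS7 cells overexpressing human LULL1; score merges per-feature 667 nm fluorescence with signal-to-noise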
# Chain of Torsin-1A-interacting protein 2 (Homo sapiens) (Q8NFQ8 whole entry, looked up): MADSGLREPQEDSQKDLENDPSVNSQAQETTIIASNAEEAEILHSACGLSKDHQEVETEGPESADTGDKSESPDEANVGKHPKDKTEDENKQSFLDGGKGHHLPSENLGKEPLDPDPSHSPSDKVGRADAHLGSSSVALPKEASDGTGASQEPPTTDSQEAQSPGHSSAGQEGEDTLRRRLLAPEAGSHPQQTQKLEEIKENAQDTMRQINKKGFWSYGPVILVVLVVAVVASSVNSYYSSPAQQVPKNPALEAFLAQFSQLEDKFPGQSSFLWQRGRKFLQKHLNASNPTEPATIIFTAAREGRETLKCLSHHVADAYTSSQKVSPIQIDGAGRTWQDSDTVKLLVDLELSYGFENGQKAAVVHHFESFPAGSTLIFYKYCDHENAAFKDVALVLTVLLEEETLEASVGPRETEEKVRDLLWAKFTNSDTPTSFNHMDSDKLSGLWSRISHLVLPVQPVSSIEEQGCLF
# [6] = optical density change of DRC41 E. coli – strain DRC41, OD650, 24 h, E. coli filamentation project, primary screen (AID 1093);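 also: MC1000 strain lacking acrAB efflux and sulA so SOS filamentation is blocked; test concentration not given here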; conditions: E. coli DRC41 growth, higher = more signal, called active from +8 up or from −8 down
# [7] = probe aLefty2 binding to arrayed compounds – biochemical, biotinylated probe, 635/667 nm fluorescence, primary screen (AID 1094); conditions: small-molecule microarray, higher = more signal;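 also: score merges spot fluorescence near 667 nm with spot signal-to-noise ratio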
# [8] = test system: Noggin (protein binding on small-molecule microarray); test: small molecules binding Noggin protein – biochemical, 635/667 nm fluorescence, primary screen (AID 1095); conditions: 635 nm fluorescence, higher = more signal;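 also: score merges 667 nm feature fluorescence with signal to noise over triplicate slides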
# [9] = target: Neurogenic locus notch homolog protein 3 (Homo sapiens) (UniProt Q9UM47); test: small molecules binding NOTCH3 protein – biochemical, 635/667 nm fluorescence, primary screen (AID 1096); conditions: small-molecule microarray, 635 nm fluorescence, higher = more signal
# Chain of Neurogenic locus notch homolog protein 3 (Homo sapiens) (Q9UM47 whole entry, looked up): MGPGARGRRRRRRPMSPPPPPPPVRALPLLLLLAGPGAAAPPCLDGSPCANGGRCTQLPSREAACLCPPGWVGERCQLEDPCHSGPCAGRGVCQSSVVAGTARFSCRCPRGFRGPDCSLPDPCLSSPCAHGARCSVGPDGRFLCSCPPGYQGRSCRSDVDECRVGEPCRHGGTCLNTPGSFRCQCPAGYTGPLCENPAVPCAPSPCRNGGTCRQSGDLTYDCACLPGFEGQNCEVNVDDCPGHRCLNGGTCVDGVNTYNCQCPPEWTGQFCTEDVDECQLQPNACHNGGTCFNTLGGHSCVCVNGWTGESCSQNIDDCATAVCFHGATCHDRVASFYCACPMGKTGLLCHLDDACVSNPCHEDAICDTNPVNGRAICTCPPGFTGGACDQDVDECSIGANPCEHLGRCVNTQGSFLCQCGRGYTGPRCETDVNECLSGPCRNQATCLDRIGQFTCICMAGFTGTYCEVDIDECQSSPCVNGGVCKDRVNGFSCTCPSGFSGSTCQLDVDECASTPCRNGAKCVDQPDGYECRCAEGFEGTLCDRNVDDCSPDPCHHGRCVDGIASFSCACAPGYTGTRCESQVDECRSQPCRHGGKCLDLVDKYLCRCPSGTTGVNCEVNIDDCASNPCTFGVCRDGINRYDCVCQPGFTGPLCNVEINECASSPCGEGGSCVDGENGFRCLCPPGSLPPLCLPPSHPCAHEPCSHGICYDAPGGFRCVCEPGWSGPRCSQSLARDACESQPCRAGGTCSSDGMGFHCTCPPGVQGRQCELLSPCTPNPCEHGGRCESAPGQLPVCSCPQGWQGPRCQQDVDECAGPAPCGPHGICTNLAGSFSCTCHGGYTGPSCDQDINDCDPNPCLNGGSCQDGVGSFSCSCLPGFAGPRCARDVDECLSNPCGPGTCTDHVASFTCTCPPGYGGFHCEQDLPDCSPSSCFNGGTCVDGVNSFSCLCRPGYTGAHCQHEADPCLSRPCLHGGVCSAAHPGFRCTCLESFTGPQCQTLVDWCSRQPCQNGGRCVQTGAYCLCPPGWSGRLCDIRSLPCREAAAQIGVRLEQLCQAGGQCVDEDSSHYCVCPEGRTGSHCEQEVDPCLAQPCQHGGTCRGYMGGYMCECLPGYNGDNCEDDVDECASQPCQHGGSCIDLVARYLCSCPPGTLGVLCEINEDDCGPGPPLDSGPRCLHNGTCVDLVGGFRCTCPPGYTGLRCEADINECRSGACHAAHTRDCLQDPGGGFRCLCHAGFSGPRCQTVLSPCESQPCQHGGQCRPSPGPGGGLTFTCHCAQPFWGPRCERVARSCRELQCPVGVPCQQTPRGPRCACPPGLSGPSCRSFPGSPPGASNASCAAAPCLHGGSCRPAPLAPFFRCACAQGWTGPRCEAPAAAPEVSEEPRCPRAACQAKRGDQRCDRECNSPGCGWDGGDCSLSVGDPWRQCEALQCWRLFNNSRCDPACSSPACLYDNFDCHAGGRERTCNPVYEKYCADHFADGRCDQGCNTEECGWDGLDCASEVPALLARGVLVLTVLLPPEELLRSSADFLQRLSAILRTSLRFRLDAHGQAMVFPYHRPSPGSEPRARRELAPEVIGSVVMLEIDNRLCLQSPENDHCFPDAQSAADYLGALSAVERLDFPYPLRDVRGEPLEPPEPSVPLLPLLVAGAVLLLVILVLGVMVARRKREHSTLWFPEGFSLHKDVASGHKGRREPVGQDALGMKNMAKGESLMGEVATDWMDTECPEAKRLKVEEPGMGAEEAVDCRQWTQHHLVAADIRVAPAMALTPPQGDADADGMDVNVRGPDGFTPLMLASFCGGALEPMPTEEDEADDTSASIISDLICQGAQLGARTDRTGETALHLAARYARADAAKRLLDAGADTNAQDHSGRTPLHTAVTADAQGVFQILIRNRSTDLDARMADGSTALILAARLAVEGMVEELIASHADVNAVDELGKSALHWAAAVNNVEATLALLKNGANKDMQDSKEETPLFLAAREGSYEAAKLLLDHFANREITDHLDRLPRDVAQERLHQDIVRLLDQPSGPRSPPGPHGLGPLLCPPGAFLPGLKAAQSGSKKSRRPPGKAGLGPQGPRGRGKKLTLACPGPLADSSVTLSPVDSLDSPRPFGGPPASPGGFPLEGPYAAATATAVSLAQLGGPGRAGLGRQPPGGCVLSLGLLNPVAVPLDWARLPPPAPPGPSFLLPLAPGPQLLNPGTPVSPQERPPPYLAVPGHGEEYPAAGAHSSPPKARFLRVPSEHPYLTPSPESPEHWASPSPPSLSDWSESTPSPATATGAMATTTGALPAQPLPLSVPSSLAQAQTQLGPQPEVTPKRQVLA
# [10] = probe aEGFR binding to arrayed compounds – biochemical, biotinylated probe, 635/667 nm fluorescence, primary screen (AID 1097); conditions: small-molecule microarray, higher = more signal;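 also: probe is a biotinylated anti-EGFR antibody binding compounds printed on slides; score combines fluorescence near 667 nm and signal to noise of each spot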
# [11] = test system: Plasmodium falciparum Sir2 (PF13_0152, Sir2A); test: Plasmodium falciparum Sir2A binding compounds – biochemical, small-molecule microarray, 635 nm fluorescence, primary screen (AID 1098); conditions: fluorescence 635 nm, higher = more signal;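 also: score merges spot fluorescence intensity with its signal-to-noise ratio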
# [12] = probe aDKK1 binding to arrayed compounds – biochemical, biotinylated probe, 635/667 nm fluorescence, primary screen (AID 1099); conditions: small-molecule microarray, higher = more signal;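 also: score merges 667nm spot fluorescence with signal to noise across triplicate slides; reference of the scale not given here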
# [13] = probe aCHRDL2 binding to arrayed compounds – biochemical, biotinylated probe, 635/667 nm fluorescence, primary screen (AID 1100); conditions: small-molecule microarray, higher = more signal
# [14] = change in splice reporter luminescence, either direction, cell-based, HEK293, spliceosome inhibition project, primary screen (AID 1101); conditions: HEK293 splicing luciferase reporter, 24 h, higher = more signal, called active from +8 up or from −8 down;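 also: HEK293 cells carrying a splicing-competent luciferase reporter gene; test concentration not given here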
# [15] = target: Fibroblast growth factor 10 (Homo sapiens) (UniProt O15520); test: compounds binding fibroblast growth factor 10 – biochemical, small-molecule microarray, 635 nm fluorescence, primary screen (AID 1102); conditions: FGF10 binding, fluorescence 635 nm, higher = more signal
# Chain of Fibroblast growth factor 10 (Homo sapiens) (O15520 whole entry, looked up): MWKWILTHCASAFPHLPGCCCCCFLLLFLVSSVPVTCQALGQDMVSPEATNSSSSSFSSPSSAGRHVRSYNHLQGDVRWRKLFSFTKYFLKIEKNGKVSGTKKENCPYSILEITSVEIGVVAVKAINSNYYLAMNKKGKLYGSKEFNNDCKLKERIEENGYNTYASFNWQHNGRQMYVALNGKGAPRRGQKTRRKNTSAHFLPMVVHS
# [16] = test system: glycogen synthase kinase-3 (GSK3A per assay name; protocol says GSK3B); test: compounds binding glycogen synthase kinase-3 – biochemical, small-molecule microarray, 635 nm fluorescence, GSK3A, primary screen (AID 1103); conditions: fluorescence 635 nm, higher = more signal; also: the record names both GSK3A and GSK3B
# [17] = target: Epidermal growth factor receptor (Homo sapiens) (UniProt P00533); test: compounds binding epidermal growth factor receptor – biochemical, small-molecule microarray, 635 nm fluorescence, primary screen (AID 1104); conditions: EGFR binding, higher = more signal;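 also: score merges 667 nm emission intensity with spot signal to noise over triplicate slides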
# Chain of Epidermal growth factor receptor (Homo sapiens) (P00533 whole entry, looked up): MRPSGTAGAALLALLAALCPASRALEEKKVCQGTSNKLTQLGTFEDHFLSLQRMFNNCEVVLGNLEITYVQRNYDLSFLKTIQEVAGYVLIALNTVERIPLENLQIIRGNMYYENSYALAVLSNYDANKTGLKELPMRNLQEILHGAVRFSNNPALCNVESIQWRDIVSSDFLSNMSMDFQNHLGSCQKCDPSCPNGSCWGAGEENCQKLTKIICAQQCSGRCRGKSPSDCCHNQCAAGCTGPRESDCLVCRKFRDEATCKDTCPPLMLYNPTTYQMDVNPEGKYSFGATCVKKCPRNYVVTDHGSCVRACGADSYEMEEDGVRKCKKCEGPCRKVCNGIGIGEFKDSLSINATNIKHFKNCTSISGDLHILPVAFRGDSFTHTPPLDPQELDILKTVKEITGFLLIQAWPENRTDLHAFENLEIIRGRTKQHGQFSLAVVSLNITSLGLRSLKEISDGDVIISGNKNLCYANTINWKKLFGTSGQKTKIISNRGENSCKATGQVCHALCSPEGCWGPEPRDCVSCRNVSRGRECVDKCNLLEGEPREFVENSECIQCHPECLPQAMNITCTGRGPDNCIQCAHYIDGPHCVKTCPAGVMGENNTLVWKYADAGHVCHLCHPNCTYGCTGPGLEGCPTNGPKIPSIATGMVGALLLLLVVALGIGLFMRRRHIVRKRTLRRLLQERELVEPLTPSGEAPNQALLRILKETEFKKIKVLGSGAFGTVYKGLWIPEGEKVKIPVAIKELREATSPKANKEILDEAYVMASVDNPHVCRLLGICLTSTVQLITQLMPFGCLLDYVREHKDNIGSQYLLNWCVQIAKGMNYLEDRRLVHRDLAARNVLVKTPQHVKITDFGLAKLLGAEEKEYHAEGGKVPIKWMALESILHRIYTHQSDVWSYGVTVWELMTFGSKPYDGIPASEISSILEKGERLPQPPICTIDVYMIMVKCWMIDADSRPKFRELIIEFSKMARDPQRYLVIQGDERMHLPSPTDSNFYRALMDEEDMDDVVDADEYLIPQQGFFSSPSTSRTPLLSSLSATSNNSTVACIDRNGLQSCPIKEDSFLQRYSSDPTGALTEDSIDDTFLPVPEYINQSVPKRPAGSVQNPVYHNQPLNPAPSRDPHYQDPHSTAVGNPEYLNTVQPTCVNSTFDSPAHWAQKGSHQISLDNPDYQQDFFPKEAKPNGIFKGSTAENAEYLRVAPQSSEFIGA
# [18] = target: Follistatin-related protein 3 (Homo sapiens) (UniProt O95633); test: compounds binding follistatin-related protein 3 – biochemical, small-molecule microarray, 635 nm fluorescence, primary screen (AID 1105); conditions: FSTL3 binding, higher = more signal;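 also: score merges emission near 667 nm and signal to noise per printed spot across three slides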
# Chain of Follistatin-related protein 3 (Homo sapiens) (O95633 whole entry, looked up): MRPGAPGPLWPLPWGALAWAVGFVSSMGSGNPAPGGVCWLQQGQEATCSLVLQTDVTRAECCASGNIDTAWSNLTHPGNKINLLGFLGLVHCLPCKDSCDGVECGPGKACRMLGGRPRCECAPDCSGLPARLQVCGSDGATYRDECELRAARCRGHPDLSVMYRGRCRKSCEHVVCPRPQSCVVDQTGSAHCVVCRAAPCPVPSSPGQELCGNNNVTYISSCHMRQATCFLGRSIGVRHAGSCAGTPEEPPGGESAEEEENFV
# [19] = target: Dickkopf-related protein 1 (Homo sapiens) (UniProt O94907); test: small molecules binding DKK1 protein – biochemical, small-molecule microarray, 635 nm fluorescence scan, primary screen (AID 1106); conditions: higher = more signal;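 also: score merges emission near 667 nm with signal to noise over three replicate slides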
# Chain of Dickkopf-related protein 1 (Homo sapiens) (O94907 whole entry, looked up): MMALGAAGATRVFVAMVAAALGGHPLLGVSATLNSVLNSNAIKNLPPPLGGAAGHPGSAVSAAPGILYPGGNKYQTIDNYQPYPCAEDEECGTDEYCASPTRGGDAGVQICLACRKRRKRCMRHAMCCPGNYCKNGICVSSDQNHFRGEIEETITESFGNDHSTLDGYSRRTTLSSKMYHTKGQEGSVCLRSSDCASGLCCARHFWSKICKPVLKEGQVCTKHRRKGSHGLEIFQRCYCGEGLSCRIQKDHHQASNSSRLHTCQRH
# [20] = test system: Inhibin beta A chain (activin A); test: small molecules binding activin A – biochemical, small-molecule microarray, 635 nm fluorescence scan, primary screen (AID 1107); conditions: INHBA, higher = more signal;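 also: mouse activin A protein probed at 4.33 µg/mL on printed slides; score merges bound-protein fluorescence near 667 nm with spot signal-to-noise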
Compound,composite z-score [1],z-score [2],z-score [3],z-score [4],composite z-score [5],z-score [6],composite z-score [7],composite z-score [8],composite z-score [9],composite z-score [10],composite z-score [11],composite z-score [12],composite z-score [13],z-score [14],composite z-score [15],composite z-score [16],composite z-score [17],composite z-score [18],composite z-score [19],composite z-score [20]
CC(C)(C)N1C(=O)[C@H]2[C@H]3[C@H](O)[C@H](O)CC(=O)[C@@H]3CC[C@H]2C1=O,0.33,-0.128 (inactive),-0.509 (inactive),-0.0675 (inactive),-0.26,-0.561 (inactive),-0.204,0.562,0.373,-0.147,0.369,-0.227,-0.658,0.343 (inactive),0.639,0.239,0.479,0.265,0.711,0.156
CO[C@H]1COC(=O)CC=C[C@H](C)[C@@H](OC)COC(=O)[C@H](C)COC(=O)CC=C[C@@H]1C,0.765,0.395 (inactive),-0.425 (inactive),0.567 (inactive),-0.344,0.683 (inactive),-0.268,1.76,-0.292,-0.0439,0.661,-0.822,-1.53,-0.0334 (inactive),0.0773,0.429,1.36,1.1,1.78,1.52
COc1ccc(O[C@H]2C=C[C@@H](c3ccccc3)O[C@@H]2CON=C(C)CCC(=O)OC[C@H]2O[C@H](c3ccccc3)C=C[C@@H]2Oc2ccc(OC)cc2)cc1,-2.44,0.76 (inactive),0.91 (inactive),0.525 (inactive),-1.78,-0.0503 (inactive),-0.294,-0.769,0.0708,-0.267,0.0844,-0.252,0.2,0.114 (inactive),-1.19,-1.59,-1.63,-1.25,-0.591,0.95
CON=Cc1ccc(C(=O)N2[C@H](c3ccc(C)cc3)[C@@H](C)CC[C@H]2C(=O)OC)cc1,1.17,-0.0099 (inactive),-2 (inactive),-0.637 (inactive),1.23,0.823 (inactive),-0.293,0.292,0.772,-0.262,0.365,-0.254,-0.541,0.224 (inactive),0.52,0.873,0.594,0.512,0.573,0.339
CCc1cc2c(nc1CC)CCN(CCC(C)=NOC[C@H]1O[C@H](c3ccccc3)C=C[C@@H]1Oc1ccc(OC)cc1)C2,0.841,-0.837 (inactive),-5.85 (inactive),-0.473 (inactive),0.825,-0.782 (inactive),-0.164,0.0346,0.215,-0.0549,0.507,0.46,0.0691,-1.47 (inactive),-0.344,-0.26,-0.0924,-0.0668,-0.159,0.813
CCN1C(=O)[C@H]2[C@H]3[C@H](O)[C@H](O)CC(=NOCC(C)C)[C@@H]3CC[C@H]2C1=O,1.55,-0.132 (inactive),-0.666 (inactive),-0.242 (inactive),2.08,-0.637 (inactive),-0.0898,1.11,1.12,0.051,0.85,-0.0898,-0.672,0.272 (inactive),0.546,1.24,0.767,0.912,0.797,-0.599
CO[C@@H]1COC(=O)CC=C[C@@H](C)[C@H](OC)COC(=O)[C@@H](C)COC(=O)CC=C[C@H]1C,0.263,0.659 (inactive),-0.155 (inactive),1.2 (inactive),-0.915,0.421 (inactive),-0.317,0.496,-0.81,-0.616,0.474,-0.803,-1.29,0.166 (inactive),-0.55,0.0478,0.354,0.734,1.37,1.85
CCOC(=O)[C@H](Cc1ccccc1)NC(=O)CCC1CC(OC(=O)NCCc2ccc(F)cc2)CC2(CCCC(COC(=O)NCC3CCCCC3)O2)O1 (stereo not given in full),1.55,0.644 (inactive),0.432 (inactive),0.6 (inactive),2.4,0.18 (inactive),-0.106,0.53,1.07,0.0282,0.711,-0.184,-0.761,-0.308 (inactive),1.03,1.24,0.53,1.2,1.33,0.0408
COC(=O)CC=C[C@@H](C)[C@@H](C=NO[C@H](C)c1cn([C@H](CO)Cc2ccccc2)nn1)OC,1.14,-0.14 (inactive),-0.617 (inactive),-0.0624 (inactive),0.169,0.0673 (inactive),-0.12,1.37,0.614,0.0556,0.611,-0.233,-0.736,0.934 (inactive),0.877,0.483,0.952,0.515,1.06,-0.34
COC(=O)CC=C[C@@H](C)[C@@H](C=NOC[C@H]1O[C@H](c2ccccc2)C=C[C@@H]1Oc1ccc(OC)cc1)OC,-0.356,-0.337 (inactive),0.427 (inactive),0.439 (inactive),-0.072,-0.19 (inactive),-0.258,0.0133,-1.13,-0.253,-0.67,-0.242,-0.212,-0.194 (inactive),0.268,-0.393,-0.587,0.173,-0.0407,0.807
